# Laboratory results published in PubChem BioAssay AID887 (National Center for Advancing Translational Sciences (NCATS), 2007).
# Where “and” joins values, the source holds several entries; their conditions need not be identical. Identical values can stand only once. Hit rate of the full screen: of about 74,000 compounds, about 1,100 (1.5%) were called active. Another 5% or so got no clear call; they are omitted. This is one part of a sample in which actives are shown more often than they occur. Calls come from the whole dose curve; as a rule, active = well fitted inhibition curve with a large enough effect; inconclusive = small, poorly fitted or top-dose-only effect; inactive = no such curve, though single readings can be large or run the other way.
# Biological target: Polyunsaturated fatty acid lipoxygenase ALOX15 (Homo sapiens) (UniProt P16050)
# Sequence (P16050 whole entry, looked up): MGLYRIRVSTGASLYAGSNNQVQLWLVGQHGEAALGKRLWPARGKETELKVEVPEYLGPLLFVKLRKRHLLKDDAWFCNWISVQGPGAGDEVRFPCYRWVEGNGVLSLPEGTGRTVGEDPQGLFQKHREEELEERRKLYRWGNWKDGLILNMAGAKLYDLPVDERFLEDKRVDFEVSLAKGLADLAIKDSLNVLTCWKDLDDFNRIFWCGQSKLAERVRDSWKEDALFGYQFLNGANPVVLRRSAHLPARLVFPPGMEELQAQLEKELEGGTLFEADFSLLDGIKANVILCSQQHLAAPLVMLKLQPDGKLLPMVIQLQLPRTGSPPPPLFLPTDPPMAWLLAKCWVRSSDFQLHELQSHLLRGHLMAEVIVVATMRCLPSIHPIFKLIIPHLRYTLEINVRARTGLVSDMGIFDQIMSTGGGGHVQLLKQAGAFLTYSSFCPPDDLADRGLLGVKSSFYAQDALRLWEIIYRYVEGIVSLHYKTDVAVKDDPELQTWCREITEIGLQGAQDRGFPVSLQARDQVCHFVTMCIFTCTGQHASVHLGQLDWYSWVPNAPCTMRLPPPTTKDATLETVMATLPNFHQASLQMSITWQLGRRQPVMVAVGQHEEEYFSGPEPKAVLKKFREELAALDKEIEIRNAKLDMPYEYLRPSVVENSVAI
# Assay: qHTS Assay for Inhibitors of 15-hLO (15-human lipoxygenase); note: nearly all actives have a fitted effect of over 55% in size
# Conditions: purified 15hLO-1, xylenol orange hydroperoxide absorbance; series mostly up to 57.1 µM; activity change, negative = inhibition: at the top concentration
# Excerpt: Assay Overview: NIH Molecular Libraries Screening Centers Network [MLSCN] NIH Chemical Genomics Center [NCGC] MLSCN Grant: MH081283-01A1 PI Name: Holman, T.R., University of California, Santa Cruz Human lipoxygenase 15hLO-1 is a member of the closely related lipoxygenase family of enzymes which catalyze the site-specific oxidation of arachidonic acid to various hormone precursor molecules and as such is a candidate for drug development in a variety of disease areas, such as cancer and inflammation. Inhibition of 15hLO-1 activity was screened by utilizing arachidonic acid as a substrate. The extent of hydroperoxide product formation was measured by a secondary chromogenic reaction in which xylenol orange (XO, Sigma-Aldrich, cat. number 39,818-7) reacts with the ferric ions produced from the reaction between the hydroperoxide and ferrous ions. The Fe(III)-XO complex is characterized with red-shifted absorbance at 560 nm. A purified preparation of human 15hLO-1 was supplied by Professor Ted Holman, University of California, Santa Cruz.
# Assay Protocol: Buffer: 25 mM Hepes pH 7.5, 0.01% Triton X-100. Reagents/Controls: Buffer in columns 3 and 4 as negative control (no enzyme). Substrate solution: 50 uM arachidonic acid (Sigma-Aldrich, St. Louis, MO) final concentration dispensed throughout the plate. Enzyme: 40 nM 15hLO-1 final concentration in columns 1, 2, 5-48. Column 1 is neutral (100% activity). Column 2 contained pin-transferred titration of NDGA (nordihidroguaiaretic acid, Sigma-Aldrich, N 5023, top concentration 10 mM in DMSO, then 1:2 dilution in duplicate). (Dilution factor: 23 nL into 4 uL.) Chromogenic detection reagent (divalent iron/xylenol orange, Fe-XO): 200 uM xylenol orange plus 300 uM ferrous ammonium sulfate prepared freshly in 50 mM sulfuric acid. Assay Steps: Three uL of enzyme were dispensed to 1536-well Greiner black clear bottom plates. Compounds and controls (23 nL) were transferred via Kalypsys PinTool. The plates were incubated for 15 min at room temperature, and then 1 uL of substrate solution was added to start the reaction. After room temperature incubation for 6 minutes, 4 uL of Fe-XO solution was added to each well followed by a short spin (1000 rpm, 15 sec) and the plates were then incubated for 30 min. The absorbance at 405 and 573 nm were measured using ViewLux (Perkin-Elmer) High-throughput CCD imager and absorbance protocol settings. The 573-to-405 absorbance ratio was used to compute reaction progress.
# % is set by controls: 0 for no effect and ±100 for the full control effect; potency is the fitted concentration of half-maximal effect.
SMILES,"activity change, negative = inhibition",Potency
C=CCn1c(SCC(=O)Nc2nc3ccccc3s2)nnc1-c1ccccc1O,,25.1 µM (active)
CCOc1ccc2nc(N3CCCN(C(=O)Nc4ccccc4C)CC3)c(C#N)cc2c1,-9.41% (inactive),
Cc1ccc(C2CC(c3cccc(C)c3)n3nc(N)nc3N2)cc1 (stereo not given),12% (inactive),
CCCCOCCCNC(=O)c1ccccc1OCC,2.13% [at 11.4 µM] (inactive),
CCOC(=O)N1CCN(CC(=O)Nc2cc(C)nn2-c2nc3ccccc3s2)CC1,8.06% (inactive),
Clc1ccc(CSc2nnc([C@@H]3CCCN3)o2)cc1,2.51% (inactive),
Cc1cc(C)cc(N(C(C)C(=O)Nc2c(C)n(C)n(-c3ccccc3)c2=O)S(C)(=O)=O)c1 (stereo not given),4.53% (inactive),
COc1cccc([C@H](O)Cn2cc(-c3ccc(CON=C(C)C)cc3)nn2)c1,15.5% [at 11.4 µM] (inactive),
CO[C@H]1COC(=O)[C@@H](C)NC(=O)C/C=C\[C@@H](C)[C@H](OC)COC(=O)C/C=C\[C@@H]1C,-1.15% [at 11.4 µM] (inactive),
CC(C)=CC1C(C(=O)O)C1(C)C (stereo not given),-4.04% (inactive),
Cn1c(=O)n2n(c1=O)[C@H]1[C@H](O)[C@H]3O[C@H]3C(=O)[C@H]1CC2,-1.89% [at 11.4 µM] (inactive),
CC(=O)Oc1c2c(c3c(c1CC=C(C)C)O[C@@]14C(=CC5CC1C(C)(C)OC4(C/C=C(\C)C(=O)O)C5=O)C3=O)OC(C)(CCC=C(C)C)C=C2 (stereo not given in full),-15.5% (inactive),
C=C(C)C1CC=C(C)C(O)C1 (stereo not given),-3.82% (inactive),
O=C(O)[C@@H](O)Cc1ccccn1,2.76% [at 11.4 µM] (inactive),
COCCCn1c(CCC(=O)O)ccc1-c1ccc(F)cc1,,15.8 µM (active)
CO[C@@H]1COC(=O)C/C=C\[C@H](C)[C@@H](NS(=O)(=O)c2ccc(C)cc2)COC(=O)C/C=C\[C@@H]1C,7.8% [at 11.4 µM] (inactive) and 8.79% [at 11.4 µM] (inactive),
O=C1[C@H]2[C@H]3[C@H](O)[C@H](O)C/C(=N/OCc4ccccc4)[C@H]3CC[C@@H]2C(=O)N1Cc1ccccc1,6.17% [at 11.4 µM] (inactive),
CC(=O)OCC1OC(C#CCCCc2ccccc2)C=CC1OC(C)=O (stereo not given),-1.12% [at 11.4 µM] (inactive) and 1.25% [at 11.4 µM] (inactive),
COc1ccc(/C=C/NC(=O)Cc2ccc(OC)c(OC)c2)cc1,4.24% [at 11.4 µM] (inactive) and -3.82% [at 11.4 µM] (inactive),
CCn1c(SCC(=O)NCC2CCCO2)nc2cc(S(=O)(=O)N3CCCCC3)ccc21 (stereo not given),4.12% (inactive),
O=c1cc(-c2ccc(O)c(O)c2)oc2cccc(O)c12,,0.398 µM (active)
CC(C)(C)c1ccc(OC2C=CC(C#Cc3ccccc3)OC2CO)cc1 (stereo not given),-12.4% [at 11.4 µM] (inactive),

SMILES,"activity change, negative = inhibition",Potency
CC1CCc2c(sc3c2C2=NS(=O)(=O)CCN2C=N3)C1 (stereo not given),-0.657% (inactive),
CC(C)CCNc1nc(N2CCCC2)c2c(c1C#N)CCN(C)C2,-17.6% (inactive),
Nc1nc2nc(Cl)[nH]c2c(=O)[nH]1,1.53% (inactive),
CCOC(=O)[C@]1(C(/C=C/c2ccco2)NC(=O)OC)CCCC1=O (stereo not given in full),5.21% [at 11.4 µM] (inactive),
CCCc1[nH]nc2c1C(C1CC=CCC1)C(C#N)=C(N)O2 (stereo not given),-21% (inactive),
COc1ccccc1OCCNCC(O)COc1cccc2[nH]c3ccccc3c12 (stereo not given),-5.85% (inactive),
c1ccc(CSc2nnc(-c3ccco3)n2Cc2ccccc2)cc1,-5.84% (inactive),
C/C=C(/C)C(=O)OC1Cc2c(ccc3ccc(=O)oc23)OC1(C)C (stereo not given),-11.6% (inactive),
Oc1c(Br)cc(CN(Cc2cc(Br)c(O)c(Br)c2)C2CCCCC2)cc1Br,11.3% [at 11.4 µM] (inactive),
COCCCNC(=O)CSc1nc2ccc(N3CCOCC3)cc2c(=O)n1CCc1ccccc1,-12% (inactive),
C=C1C([C@@]2(C)C(OC(C)=O)CC(=O)O[C@@](C)(COC(C)=O)C2CC(=O)OC)C(OC=O)C(OC(=O)C(O)C(C)CC)[C@]2(C)C(c3ccoc3)CC(=O)C12O (stereo not given in full),-4.84% (inactive),
Cc1nc2ccccc2c(=O)n1CCCn1ccnc1,17.1% (inactive),
C[C@@H](c1ccccc1)N1C(=O)[C@H]2[C@H]3[C@H](O)[C@H](O)C/C(=N/OC[C@@H](O)COCc4ccco4)[C@@H]3CC[C@@H]2C1=O,0.315% [at 11.4 µM] (inactive),
COCn1c(COc2ccccc2)nc2ccccc21,-9.11% [at 11.4 µM] (inactive),
CC(=O)N1CCN(c2ccc(NCc3ccc(C(C)C)cc3)cc2)CC1,,12.6 µM (active)
C[C@@H]1O[C@@H](OC[C@H]2O[C@@H](Oc3c(-c4cccc(O)c4O)oc4cc(O)cc(O)c4c3=O)[C@H](O)[C@@H](O)[C@@H]2O)[C@H](O)[C@H](O)[C@H]1O,inactive,
O=C(NCc1ccccn1)c1ccc2nc(-c3ccco3)c(-c3ccco3)nc2c1,,3.16 µM (active)
CCCc1[nH]nc2c1C(c1ccc(OC(=O)c3ccco3)cc1)C(C#N)=C(N)O2 (stereo not given),2.65% (inactive),
COC1[C@H](OC(N)=O)C(O)[C@H](Oc2ccc3c(O)c(NC(=O)c4ccc(O)c(CC=C(C)C)c4)c(=O)oc3c2C)OC1(C)C (stereo not given in full),-28.3% (inactive),
COc1ccc(-c2n[nH]c(C)c2-c2ccc(OC)c(OC)c2)c(O)c1,-23.3% (inactive),
COc1ccccc1C(=O)n1nc(-c2ccccc2)nc1N,,12.6 µM (active)
Cc1cccc(-n2c(N)c(C(=O)N3CCN(C)CC3)sc2=S)c1,-25.1% (inactive),

SMILES,"activity change, negative = inhibition",Potency
Cc1ccc(C)c(NC(=O)CSc2nnc(Cc3cccn3C)n2-c2ccc(F)cc2)c1,-17.4% (inactive),
CC1(C)C=CC(=O)[C@]2(C)C1CC(=O)[C@]1(C)C2CC[C@@]2(C)C(c3ccoc3)OC(=O)C3OC321 (stereo not given in full),-3.65% (inactive),
C/C(CCN1CCc2nc(-c3ccccc3)c(-c3ccccc3)cc2C1)=N\O[C@@H](C)c1cn([C@@H]2COC[C@@H]2O)nn1,0.588% [at 11.4 µM] (inactive),
CCCCc1nc2ccccc2c(=O)n1NC(=O)c1c(O)c2cccc3c2n(c1=O)CC3,15.9% (inactive),
COc1ccc(C2CC(=O)c3c(O)cc(OC4OC(COC5OC(C)C(O)C(O)C5O)C(O)C(O)C4O)cc3O2)cc1O (stereo not given),-2.78% [at 25.6 µM] (inactive),
Oc1ccc(-c2csc(Nc3cccnc3)n2)cc1,-7.34% (inactive),
C[C@@H]1/C=C\CC(=O)OC[C@H]2O[C@@H](C=C[C@@H]2O)[C@H](C)/C=C\CC(=O)OC[C@H]2O[C@H]1C=C[C@@H]2O,5.92% [at 11.4 µM] (inactive),
CC(C)=CCC/C(C)=C/CC/C(C)=C/CC/C(C)=C/CO,-5.43% (inactive),
COC(=O)Nc1c(C)n(C)n(-c2ccccc2)c1=O,6.02% (inactive),
CCC(=O)Nc1sc(C(=O)N2CCCCC2)c(C)c1C#N,-0.853% (inactive),
COc1ccc(/C=C/C(=O)c2ccc(OC)cc2O)cc1,-1.36% [at 11.4 µM] (inactive),
O=C(Nc1cc(N2CCOCC2)ncn1)NC1(C(F)(F)F)Oc2ccc(Cl)cc2O1 (stereo not given),,5.01 µM (active)
CC1(C)OC2CO[C@]3(COS(N)(=O)=O)OC(C)(C)OC3C2O1 (stereo not given in full),0.158% (inactive),
COc1c(C(C)C)oc2cc3oc(=O)ccc3cc12,1.8% (inactive),
CC(=O)OCC(=O)[C@@]1(O)CCC2C3CCC4=CC(=O)CC[C@@]4(C)[C@]3(F)C(O)C[C@]21C (stereo not given in full),-0.0872% (inactive),
CC(=O)OC1CCC2(O)CC1(C)CCC1C2CC1(C)C (stereo not given),-1.5% (inactive),
CC1(C)OC(C(O)(c2ccccc2)c2ccccc2)C(C(O)(c2ccccc2)c2ccccc2)O1 (stereo not given),14.5% [at 11.4 µM] (inactive),
COc1ccc(OC)c(Nc2nc(-c3ccc(O)c(O)c3)cs2)c1,,0.126 µM (active)
Cc1cccc(Br)c1,1.29% (inactive),
CCOC(=O)NCc1ccc2c(c1)OCO2,14.8% (inactive),
C=CC(=O)c1ccc2ccccc2c1,,12.6 µM (active)
Cc1ccnc(N2CCC(C(=O)NC3CCCCCC3)CC2)n1,-1.73% (inactive),

SMILES,"activity change, negative = inhibition",Potency
CCCNC(=O)OC[C@@H]1O[C@H](c2ccccc2)C=C[C@@H]1Oc1ccc(OC)cc1,6.55% [at 11.4 µM] (inactive),
C=C[C@](C)(O)CCC1C(=C)CCC2[C@@](C)(CO)CCC[C@@]12C (stereo not given in full),-22.8% (inactive),
CCOC(=O)N/N=C1/C[C@@H](O)[C@@H](O)[C@@H]2[C@@H]3C(=O)N(CC)C(=O)[C@H]3CC[C@H]12,0.206% [at 11.4 µM] (inactive),
CN(CCOc1ccc(CC2SC(=O)NC2=O)cc1)c1ccccn1 (stereo not given),1.32% (inactive),
Nc1cc(=O)nc(SCc2ccccc2)n1Cc1ccco1,0.59% (inactive),
CC(C)N(CCNC(=O)c1ccc(-n2c(=O)c(=O)[nH]c3ccccc32)cc1)C(C)C,-1.6% (inactive),
CCCSC1=C(C#N)C(c2ccccc2C)C(C(=O)OC)C(=O)N1 (stereo not given),,12.6 µM (active)
CN1CCCC1CCO[C@@](C)(c1ccccc1)c1ccc(Cl)cc1 (stereo not given in full),-10.4% (inactive),
CC(C)C1=CC2=CC[C@@H]3[C@](C)(CO)CCC[C@]3(C)C2CC1 (stereo not given in full),,1.58 µM (active)
Cc1cc(C)cc(C#CC2C=CC(Oc3ccc(C4CCCC4)cc3)C(CO)O2)c1 (stereo not given),-14.1% [at 11.4 µM] (inactive),
COc1ccc(CCC(=O)c2c(O)cc(OC3OC(CO)C(O)C(O)C3O[C@@H]3OC(C)C(O)C(O)C3O)cc2O)cc1O (stereo not given in full),-1.92% (inactive),
COCC(=O)N1CCC2(CCCN(c3ccccc3)C2)CC1,-7.85% (inactive),
CCCCC(=O)Nc1ccc2c(c1)OCCO2,3.14% (inactive),
CC(C)CO/N=C1/C[C@@H](O)[C@@H](O)[C@@H]2[C@@H]3C(=O)N(C[C@@H]4CCCO4)C(=O)[C@H]3CC[C@@H]12,9.84% [at 11.4 µM] (inactive),
N#CC1=C(N)Oc2c(sc3ccccc23)C1c1ccco1 (stereo not given),,3.98 µM (active)
CCC1(C)CC(=O)NC1=O (stereo not given),-0.342% (inactive),
CO[C@H]1COC(=O)CCC[C@@H](C)[C@H](OC)COC(=O)[C@@H](C)NC(=O)C/C=C\[C@@H]1C,-1.39% [at 11.4 µM] (inactive),
CO/N=C\[C@@H](C)[C@H](OCc1ccccc1)C(C)C,6.43% [at 11.4 µM] (inactive),
CCCc1[nH]nc2c1C(c1ccc(Br)s1)C(C#N)=C(N)O2 (stereo not given),,15.8 µM (active)
